Source: PubChem
Insulin prom up – MIN6 insulin promoter up-regulation | AID 1625 | MIN6 insulin promoter-GFP reporter, high-content imaging; hits give high values | z-score at 5 µM | 0.3% of 190,000 active;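 active = z-score above 3 at 5 µM with at least 500 cells counted in the well; inconclusive = wells under 500 cells, flagged as cytotoxic or low count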
WT yeast gro inh – growth inhibition of WT yeast, mitochondrial fusion screen. mitochondrial fusion phenotypic screen, WT strain. inhibition, % at 10 µM. 2.1% of 190,000 active. AID 1362; in the data active = inhibition above about 58%; tested in S. cerevisiae
ROMK mod – modulates human ROMK potassium channel activity; B-score at 10 µM; Tet-inducible ROMK, thallium flux fluorescence; actives lie on both sides; 2% of 130,000 active; P48048;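 active = signal ratio slope over the read window, or its plate-corrected B-score, at least 3 SD from the plate mean, either direction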;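 note: B-score of the F/F0 ratio slope over 7 to 12 s after thallium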
INS promoter inh – TRM-6 insulin promoter activity inhibition. TRM-6 cells (human fetal islet line), insulin promoter-eGFP reporter, imaging; reporter expression induced with tamoxifen. inhibition, % at 2 µM. 0.9% of 130,000 active. AID 1273;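 active = inhibition above the mean plus 3 SD, with well images judged a real hit on visual review, cut at about 60% in these data, passing the limit was not always enough; inconclusive = inhibition over the cutoff but images rejected on review; inactive = inhibition not above the cutoff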
Cl transport mod – modulators of human KCC2 chloride dependent transport; KCC2 cells, thallium flux FluoZin-2 fluorescence; 2.2% of 190,000 active; B-score of Tl+ flux slope (higher = more flux/activation; lower = inhibition) at 10 µM; AID 1456;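 active = thallium flux slope and its plate-corrected score both differing from the plate sample mean at a set confidence after two filtering rounds, in either direction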;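 note: slope of fluorescence scaled to starting intensity during 10 to 20 s after thallium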
Target sequence (Q9H2X9 whole entry, looked up): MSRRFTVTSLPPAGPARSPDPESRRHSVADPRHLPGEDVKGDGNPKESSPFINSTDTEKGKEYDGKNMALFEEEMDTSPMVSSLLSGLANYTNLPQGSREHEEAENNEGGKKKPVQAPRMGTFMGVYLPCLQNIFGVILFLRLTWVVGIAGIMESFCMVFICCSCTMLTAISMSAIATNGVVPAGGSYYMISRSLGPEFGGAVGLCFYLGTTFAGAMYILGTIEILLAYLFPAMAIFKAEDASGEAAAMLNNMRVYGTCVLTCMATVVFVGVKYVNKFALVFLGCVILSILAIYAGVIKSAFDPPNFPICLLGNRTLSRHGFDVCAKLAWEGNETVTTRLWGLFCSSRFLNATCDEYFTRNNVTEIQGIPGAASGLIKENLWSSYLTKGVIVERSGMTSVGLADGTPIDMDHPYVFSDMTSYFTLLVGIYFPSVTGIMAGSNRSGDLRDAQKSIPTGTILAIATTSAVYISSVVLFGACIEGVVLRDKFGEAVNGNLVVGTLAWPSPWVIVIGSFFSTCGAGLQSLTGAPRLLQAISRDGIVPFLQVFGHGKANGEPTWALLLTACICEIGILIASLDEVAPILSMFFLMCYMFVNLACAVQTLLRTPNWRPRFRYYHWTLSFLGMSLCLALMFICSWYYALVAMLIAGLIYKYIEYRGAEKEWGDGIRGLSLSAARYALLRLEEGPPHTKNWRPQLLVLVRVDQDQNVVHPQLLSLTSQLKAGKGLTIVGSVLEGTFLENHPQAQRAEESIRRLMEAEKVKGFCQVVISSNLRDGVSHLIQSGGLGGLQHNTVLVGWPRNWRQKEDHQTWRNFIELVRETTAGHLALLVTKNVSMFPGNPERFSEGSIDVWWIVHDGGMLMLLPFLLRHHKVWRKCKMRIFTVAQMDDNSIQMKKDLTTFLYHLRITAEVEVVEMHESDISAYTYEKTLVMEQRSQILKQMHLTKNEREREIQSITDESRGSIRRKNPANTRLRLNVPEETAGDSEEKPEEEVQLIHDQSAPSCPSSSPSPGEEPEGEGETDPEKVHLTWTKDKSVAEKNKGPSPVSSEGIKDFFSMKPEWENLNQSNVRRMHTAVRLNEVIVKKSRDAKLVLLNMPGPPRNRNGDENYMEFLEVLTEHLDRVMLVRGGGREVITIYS
Lmaj promast – Leishmania major promastigote growth inhibition. inhibition, % at 10 µM. 9% of 200,000 active. Leishmania major promastigotes, resazurin fluorescence viability; in the data active = inhibition above about 50%;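 note: promastigotes grown with compound for 44 hours at 28 °C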
Starred values were filed as active, the others as inactive; ? = inconclusive; . = not tested or not shown. Sampled rows, rich in hits. Any-hit rate of the full collection: about 12%.

SMILES	Insulin prom up	WT yeast gro inh	ROMK mod	INS promoter inh	Cl transport mod	Lmaj promast
O=C(CN1CCN(c2ccccn2)CC1)NCCc1ccccc1	-0.3	9.5	0.1	.	.	-8.6
Cc1ccc(OCc2nnc(SCC(=O)Nc3cccc4ccccc34)n2-c2ccccc2)cc1	-0.83	38.9	.	-46.0	0.109	94.9*
COc1ccc(NC(=O)CSc2nnc(Cc3cccn3C)n2CCc2ccccc2)cc1OC	-1.02	-16.6	.	.	.	0.1
O=C(NC(Cc1c[nH]c2ccccc12)C(=O)O)/C(=C/c1ccc2c(c1)OCO2)NC(=O)c1ccccc1 (centres undefined)	.	5.6	-0.0952	72.7*	-1.7	-5.1
CCOC(=O)c1cnc(-n2nc(C)cc2C)nc1Nc1ccc(O)cc1	-0.06	.	.	.	0.454	.
O=C(COc1c(Cl)cccc1Cl)NN1C(=O)CSC1=S	0.79	-9.3	0.876	.	-0.00261	-1.3
COc1ccc(/C(C)=N/NC(=O)CNC(=O)/C=C\c2ccco2)cc1	-0.63	2.9	1.48	-57.1	0.827	-5.6
COc1ccc2oc(C(=O)c3ccccc3)c(NC(=O)CN3CCN(C)CC3)c2c1	-2.17	4.9	-1.17	.	0.903	98.0*
S=C(Nc1ccccc1Cl)NC1CCN(Cc2ccccc2)CC1	0.42	32.8	.	9.4	-2.74	94.6*
COc1cc(CC(=O)O)c(C(C)=O)cc1OC	.	4.3	-0.594	-9.1	0.0265	-5.8
CC1=NN(C(=O)c2ccc(Cn3nc(C)c([N+](=O)[O-])c3C)cc2)C(O)(C(F)(F)F)C1 (centres undefined)	-1.08	7.8	-0.138	-10.8	-0.47	-6.8
O=C(OCC(=O)c1c[nH]c2ccccc12)c1ccc([N+](=O)[O-])s1	0.88	96.7	-0.22	.	.	100.4*
Cn1c(=O)c2c(nc(NCc3cccnc3)n2Cc2cccc(C(F)(F)F)c2)n(C)c1=O	-1.02	-5.0	.	40.0	0.0615	95.5*
O=C(N/N=C/c1c[nH]c2ccc(Br)cc12)c1ccncc1	0.05	2.9	.	.	-0.392	8.7
Nn1c(CN2CCCCC2)nc2ccccc2c1=O	0.04	5.8	.	27.3	.	-2.3
C=CCn1c(=O)[nH]c2cc(C(=O)N3CCN(c4cc(C)ccc4C)CC3)ccc2c1=O	.	10.6	0.757	-40.5	-0.907	39.5
CC(C)Nc1nc(Oc2cccc(Cl)c2Cl)cc(C(F)(F)F)n1	0.24	87.3*	.	46.7	0.00734	0.3
CCOC(=O)C1=C(C)Nc2ccccc2N=C1NC(=O)C(c1ccccc1)c1ccccc1	-0.01	6.5	0.032	-52.9	0.313	28.9
CCOn1c(=O)c(-c2cccs2)[n+]([O-])c2ccccc21	.	4.8	.	28.6	3.78*	-4.2
CCN1C(=O)C(O)(CC(=O)c2ccccn2)c2ccccc21 (centres undefined)	.	-0.1	0.562	75.0*	0.243	1.5
CCS(=O)(=O)N1Cc2ccccc2CC1C(=O)Nc1nc2ccccc2s1 (centres undefined)	0.01	7.4	.	15.4	-0.0997	67.0*
CCOc1ccccc1N1CCN(S(=O)(=O)c2cc(C)ccc2OC)CC1	-0.25	7.4	-0.238	-70.4	-0.59	10.0
CC(C)C(=O)Nc1ccc(C(=O)NNC(=O)CCCOc2ccc(Cl)cc2Cl)cc1	0.5	78.9*	0.000811	.	.	-12.0
Cc1nc2sc(C(=O)c3ccccc3)c(N)c2c(C)c1C	0.85	-7.5	0.794	.	0.32	0.7
CCN1CCN(C(=O)C2c3cc(OC)c(OC)cc3C(=O)N(C)C2c2ccc(SC)cc2)CC1 (centres undefined)	-0.37	2.2	.	-42.5	0.743	76.5*
SMILES	Insulin prom up	WT yeast gro inh	ROMK mod	INS promoter inh	Cl transport mod	Lmaj promast
O=C(/C=C/c1ccoc1)c1ccccc1O	0.33	-27.4	-1.23	-35.1	-0.00204	76.4*
Brc1ccc2ncnc(NCc3ccccc3)c2c1	-0.95	.	.	?	0.13	46.2
COc1ccccc1CCN1C(=S)NC(C)(C)CC1(C)O (centres undefined)	-0.23	70.0*	.	-25.7	-0.0107	8.7
CC(C(=O)c1ccc(Br)cc1)[n+]1cccc(NC(=O)c2ccccc2)c1 (centres undefined)	0.53	3.3	.	27.6	0.736	55.8*
Cc1ccc(C)c(NC(=O)c2cc(-c3ccccc3)nn2-c2ccccc2)c1	0.14	73.5*	0.529	-3.2	0.153	17.1
CCOC(=O)c1sc2nc(-c3cccnc3)ccc2c1N	-0.21	6.5	-0.013	71.4*	-0.709	9.6
OC(COc1ccc2ccccc2c1)CN1CCCC1 (centres undefined)	-1.3	5.9	-0.423	.	-0.114	74.1*
